High-throughput results (PubChem BioAssay)
LDHA inh – blocks human lactate dehydrogenase A. activity change, % (values are at about 110 or 230 µM). 480,000 tested, 0.15% active. purified LDHA, NADH/diaphorase-resazurin fluorescence; active compounds read low. AID 1347041; in the data active = activity change below about -30%; inconclusive = mostly about -25% to -30%;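 also: plate controls were DMSO wells for no effect and wells without enzyme for full effect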
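Human LDH5 (2 nM) was incubated with 0.06 mM NADH and 0.2 mM pyruvate for 5 min at room temperature in Tris pH 7.4. Remaining NADH was coupled through diaphorase/resazurin, and resorufin fluorescence was read at 0 and 20 min.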
TDP1 cell CPT – DT40-hTDP1 cell growth loss with CPT; Potency, µM (top dose mostly 46.2 µM), inactives show at the highest dose activity change, negative = growth inhibition, most hits filed as inhibitors; chicken DT40 Tdp1-/-;hTDP1 cells + 20 nM CPT, ATP luminescence, 48 h; 420,000 tested, 12% active; also: potency is read from the fitted curve at half-maximal effect; nearly all actives have a fitted effect of over 55% in size
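Chicken DT40 Tdp1-/- cells stably complemented with human TDP1 were seeded at 400 cells/well in medium containing 20 nM camptothecin, exposed to pin-transferred compounds, and grown at 37 °C for at least 48 hr. Viability was read as ATP luminescence.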
DT40 TDP1 no CPT – qHTS for Inhibitors of human tyrosyl-DNA phosphodiesterase 1 (TDP1): qHTS in cells in absence of CPT. DT40 Tdp1-/- hTDP1 cells, no CPT, ATP luminescence, 48 h. Potency, µM (series often up to 46.2 µM), inactives show at the top dose activity change, negative = growth inhibition, actives largely listed as inhibitors. AID 686978, 2013. 420,000 tested, 15% active; also: potency is read from the fitted curve at half-maximal effect; nearly all actives have a fitted effect of over 55% in size
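Growth kinetics read by CellTiter-Glo luminescence after ≥48 hr at 37 °C. Cells: DT40 Tdp1-/- stably carrying human TDP1, 400 per well, compound exposure in the absence of CPT (DMSO vehicle).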
IL-1B inflam inh – inhibitors of inflammasome signaling (IL-1 beta secretion); THP-1 LPS/ATP IL-1B secretion, AlphaLISA, 16 h; active compounds read low; activity change, % at 57.5 µM; 360,000 tested, 4.7% active; in the data active = activity change below about -50%; inconclusive = mostly about -30% to -49%
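THP-1 cells pretreated 1 hr with compounds (up to 57.5 uM final), then stimulated with LPS (250 ng/mL final) plus ATP (1.25 mM final); secreted IL-1B measured by AlphaLISA after 16 hr, decreased signal indicating inhibition.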
Gal4-VP16 FLuc – inhibits Gal4-VP16 luciferase reporter, ROR gamma counter-screen | Drosophila S2 Gal4-VP16 UAS-luciferase, luminescence, 20 h | Potency, µM (titrated, usually from 53.6 µM), for inactives: at the top dose activity, negative = inhibition, actives largely listed as inhibitors | 310,000 tested, 3.5% active;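 also: Gal4-VP16 expression switched on by copper sulfate through the metallothionein promoter; potency is read from the fitted curve at half-maximal effect; nearly all actives have a fitted effect of over 50% in size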
RORgamma inh – blocks mouse ROR gamma transcriptional activity. 310,000 tested, 5.4% active. P51450. Potency, µM (top dose mostly 53.6 µM), for the others: at the top dose activity change, negative = inhibition, usual class: inhibitors. Drosophila S2 Gal4-RORgamma UAS-luciferase reporter, 20 h; also: potency is read from the fitted curve at half-maximal effect; nearly all actives have a fitted effect of over 60% in size
Target sequence (P51450 whole entry, looked up, the tested form may be a part): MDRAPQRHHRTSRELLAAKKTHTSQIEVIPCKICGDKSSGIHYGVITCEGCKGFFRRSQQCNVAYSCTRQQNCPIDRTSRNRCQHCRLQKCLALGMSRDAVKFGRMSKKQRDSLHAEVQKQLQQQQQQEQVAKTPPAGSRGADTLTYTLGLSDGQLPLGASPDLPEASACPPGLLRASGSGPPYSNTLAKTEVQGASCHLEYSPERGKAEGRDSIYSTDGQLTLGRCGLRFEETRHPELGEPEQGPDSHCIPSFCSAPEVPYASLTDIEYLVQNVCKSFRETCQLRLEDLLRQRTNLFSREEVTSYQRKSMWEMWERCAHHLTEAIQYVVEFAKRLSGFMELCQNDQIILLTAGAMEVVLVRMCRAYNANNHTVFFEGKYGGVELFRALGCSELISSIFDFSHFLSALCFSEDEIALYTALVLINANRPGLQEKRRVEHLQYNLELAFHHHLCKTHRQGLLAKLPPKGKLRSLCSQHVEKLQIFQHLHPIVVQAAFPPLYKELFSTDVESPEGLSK
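Drosophila Schneider cells stably carrying a metallothionein-driven Gal4 DBD–ROR gamma fusion and a UAS-Photinus luciferase reporter were exposed to compound for 1 hr, then induced with copper sulfate (700 uM final) for 20 hr at ambient temperature before luminescence reading.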
An asterisk follows results filed as active; ? = inconclusive; . = no result given; [ ] = dose if it differs, or a comment. Rows were chosen to be rich in hits. Some 18% of all compounds tested hit in one or more screens of this group. Unless noted, calls follow the shape of the dose curve; as a rule, active = well fitted curve in the direction sought with a large enough effect; inconclusive = small, poorly fitted or top-dose-only effect, or another doubt; inactive = no such curve, though single readings can be large; an effect the other way counts as inactive or inconclusive. Unless noted, % is scaled to controls: 0 for no effect and ±100 for the full control effect.

SMILES	LDHA inh	TDP1 cell CPT	DT40 TDP1 no CPT	IL-1B inflam inh	Gal4-VP16 FLuc	RORgamma inh
CCc1nc2nc(C)cc(Nc3cccc(C)c3C)n2n1	-9	?	-16%	.	.	.
Cc1ccc(C(=O)N/N=C\c2ccc([N+](=O)[O-])s2)cn1	-5	10µM*	12µM*	-5	3.2µM*	2.8µM*
COc1cccc2cc(/C(=N/O)c3ccc(Br)cc3)oc12	-8	?	?	-6	?	-39%
CC(/C=N/NC(=O)c1nnn(-c2nonc2N)c1CN(C)C)=C\c1ccco1	21	-19%	-22%	-1	2%	9%
CC(Cl)C(=O)N1c2ccccc2CCc2ccccc21 (configuration not stated)	-2	?	13µM*	-8	-2%	9%
CCOc1ccc(C(=O)N(Cc2sccc2C)C2CCS(=O)(=O)C2)cc1 (configuration not stated)	-7	?	-27%	.	.	.
Cc1ccc(S(=O)(=O)N(C)c2ccc(C(=O)N3CCCCC3)cc2)cc1	0	9.2µM*	?	20	-13%	37%
Cc1ccoc1C(=O)Nc1ccc(-c2ccccc2)cc1	-2	.	.	.	.	.
Cc1ccc(S(=O)(=O)c2cnc(SCC(=O)Nc3cccc(Cl)c3)nc2N)cc1C	5	?	23µM*	.	.	.
COC(=O)Cn1c(CN(C)Cc2ccccc2)nc2c1c(=O)n(C)c(=O)n2C	0	?	?	64	13µM*	?
Cc1cccc(NC(=O)CCc2ncc(-c3ccc(F)cc3F)o2)c1	-7	.	.	.	.	.
CC(=O)N(C)N1c2ccccc2CCc2ccccc21	-3	?	15µM*	27	5%	-13%
Cc1ccc(C)c(S(=O)(=O)Nc2ccc(O)cc2)c1	-1	?	?	-7	-5%	35%
Cn1c(=O)n(C)c2cc(S(=O)(=O)N3CCOCC3)ccc21	-12	5%	-19%	3	6%	-1%
CCOC(=O)CN1C(=O)C(Sc2n[nH]c(-c3ccc(C)cc3)n2)CCc2ccccc21 (configuration not stated)	9	?	?	-2	-27%	?
COc1ccccc1NC(=O)Cc1coc2cc(C)ccc12	-1	-12%	?	-6	?	?
CNC(=S)N/N=C(\C)c1ccc(N2CCOCC2)cc1	-4	?	?	-2	?	7.9µM*
Nn1c(SCC(=O)N2CCCC2)nnc1C1CCCCC1	0	-1%	-1%	-14	.	.
O=S(=O)(N1CCCCC1)N1CCN(CC(O)COc2ccc3cc(Br)ccc3c2)CC1 (configuration not stated)	3	11µM*	11µM*	-52*	-11%	14%
Cc1ccccc1NC(=O)CN1C(=O)COc2ccc(S(=O)(=O)N3CCCC3)cc21	-6	-1%	-1%	6	-2%	-1%
Cc1ccc(O)c(C(=O)N(C)Cc2ccc(Cl)cc2Cl)c1	-11	.	.	.	.	.
COc1ccc(C2CC(=O)Nc3c2c(C)nn3-c2ccc(Cl)nn2)cc1O (configuration not stated)	-23	.	.	.	.	.
Cc1cc(OCC(=O)N(Cc2ccco2)c2c(N)n(Cc3ccccc3)c(=O)[nH]c2=O)ccc1Cl	-11	26µM*	?	-23	.	.
NC(=O)c1nn(CC(O)COc2ccc3ccccc3c2)c(=O)c2ccccc12 (configuration not stated)	22	.	.	.	.	.
Cc1cc(C)c(OCC(=O)N(Cc2ccc(N(C)C)cc2)C2CCS(=O)(=O)C2)c(C)c1 (configuration not stated)	2	-7%	23µM*	-72*	-7%	13%
Cc1cccc(C)c1OCCNC(=O)COc1ccc2c(C)cc(=O)oc2c1	-6	.	.	.	.	.
CCN(CC)CCn1c(NC(=O)c2ccccc2O)nc2ccccc21	1	?	?	51	5µM*	2.5µM*
